Data: PubChem BioAssay (Tox21)
Inconclusive results are not listed. Entries that show only a call come without a potency. The source made the active and inactive calls. Unless noted, calls follow the shape of the dose curve; as a rule, active = well fitted cell-killing curve with a large enough effect in the repeat runs; inconclusive = weak or mixed curves, or effect the other way; inactive = no such curve, though single readings can be large or run the other way.

Target: Thyrotropin receptor (Homo sapiens) (UniProt P16473)
Sequence (P16473 whole entry, looked up): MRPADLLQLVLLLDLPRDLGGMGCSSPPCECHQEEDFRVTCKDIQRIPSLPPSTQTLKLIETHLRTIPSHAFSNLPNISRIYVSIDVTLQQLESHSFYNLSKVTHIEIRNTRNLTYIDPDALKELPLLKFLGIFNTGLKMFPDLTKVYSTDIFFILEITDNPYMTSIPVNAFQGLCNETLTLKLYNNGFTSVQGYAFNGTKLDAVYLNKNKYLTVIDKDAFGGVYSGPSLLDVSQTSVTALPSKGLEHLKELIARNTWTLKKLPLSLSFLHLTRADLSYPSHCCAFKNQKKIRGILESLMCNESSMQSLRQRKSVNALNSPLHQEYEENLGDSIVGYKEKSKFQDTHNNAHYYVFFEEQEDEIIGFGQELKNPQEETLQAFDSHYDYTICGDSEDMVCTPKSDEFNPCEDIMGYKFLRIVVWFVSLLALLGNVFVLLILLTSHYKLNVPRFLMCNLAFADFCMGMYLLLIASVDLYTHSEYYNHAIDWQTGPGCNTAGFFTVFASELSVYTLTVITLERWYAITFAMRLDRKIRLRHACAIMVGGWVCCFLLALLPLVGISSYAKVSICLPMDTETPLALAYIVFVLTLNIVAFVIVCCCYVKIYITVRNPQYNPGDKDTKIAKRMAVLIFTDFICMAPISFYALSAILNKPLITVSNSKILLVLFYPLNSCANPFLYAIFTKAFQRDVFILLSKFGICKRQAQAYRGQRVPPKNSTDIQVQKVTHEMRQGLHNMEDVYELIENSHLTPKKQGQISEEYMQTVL
Experiment: qHTS assay to identify small molecule antagonists of the thyroid stimulating hormone receptor (TSHR) signaling pathway (AID 1259385; calls by dose curve; also: nearly all actives have a fitted effect of over 20% in size)
Conditions: TSHR-HEK293 cAMP HTRF, TSH-stimulated antagonist mode; series mostly up to 92.4 µM; activity change, negative = inhibition: at the top concentration
How it was run: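 Antagonist mode: compound-treated TSHR-expressing HEK293 cells were stimulated with 1.5 ng/mL TSH (final) in presence of Ro20-1724 for 30 min at RT. HTRF cAMP detection after 1 h; each compound tested at 15 concentrations, triplicate.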

| Structure (SMILES) | activity change, negative = inhibition | outcome |
| --- | --- | --- |
| Brc1ccc(Br)c(Br)c1 | 1.16% (inactive) |  |
| Clc1ccccn1 |  | inactive |
| CCCCCCCCCCCC(=O)OC |  | inactive |
| C=Cc1ccc(C)cc1 |  | inactive |
| CCCCCCCO |  | inactive |
| CCCCC(C=O)CC (configuration not stated) |  | inactive |
| CN(C)c1ccc(O)c2c1C[C@H]1C[C@H]3[C@H](N(C)C)C(=O)C(C(N)=O)=C(O)[C@@]3(O)C(=O)C1=C2O |  | inactive |
| CN1C(=O)CC[C@H]1c1cccnc1 |  | inactive |
| O=C1c2ccccc2CCc2ccccc21 |  | inactive |
| C=CC[N+](C)(C)CC=C |  | inactive |
| Nc1ccc(Cl)c(N)c1 |  | inactive |
| CC(CCl)OP(=O)(OC(C)CCl)OC(C)CCl (configuration not stated) |  | inactive |
| CCCCCCCCCCO |  | inactive |
| N#Cc1ccccc1 |  | inactive |
| CC(=O)c1ccc(O)cc1 | 2.09% (inactive) |  |

System: not listed separately
Experiment: qHTS assay to identify small molecule agonists of the estrogen receptor alpha (ER-alpha) signaling pathway in the presence of an antagonist - cell viability counter screen (AID 1259386);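 also: cells exposed to compounds for 22 h at 37 °C before the viability read; nearly all actives have a fitted effect of over 30% in size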
Conditions: VM7Luc4E2 viability, CellTiter-Fluor fluorescence, 22 h; series mostly up to 92.4 µM; activity change, negative = cytotoxicity: at the top concentration
How it was run: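 Cells are starved of estrogens for 5 days in charcoal-stripped serum, seeded for 24hr and co-treated with ICI-182,780 (10.0nM final) and test compounds. After 22hr at 37C, viability is read as CellTiter-Fluor fluorescence.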

| Structure (SMILES) | Potency | activity change, negative = cytotoxicity |
| --- | --- | --- |
| CNC(=S)N(C)C | inactive |  |
| CCCCCCCCCCCCCCCC(=O)OC(C)C | inactive |  |
| CCc1ccccc1CC | inactive |  |
| C=C(C)[C@H]1CC=C(C)C(=O)C1 | inactive |  |
| C[C@]12CC[C@@H]3c4ccc(O)cc4CC[C@H]3[C@@H]1C[C@@H](O)[C@@H]2O | inactive |  |
| c1ccc(Oc2ccccc2)cc1 | inactive |  |
| Cc1ccc(S(=O)(=O)N=C=O)cc1 | inactive |  |
| Brc1ccc(Br)c(Br)c1 | inactive |  |
| c1ccc2c(c1)Cc1ccccc1-2 | inactive |  |
| Clc1ccccn1 | inactive |  |
| CC(=O)OCc1ccco1 |  | 9.36% (inactive) |
| CCO[Si](CCC#N)(OCC)OCC | inactive |  |
| COCCOC(=O)c1ccccc1C(=O)OCCOC |  | 0.751% (inactive) |
| CN(C)c1ccc(Cc2ccc(N(C)C)cc2)cc1 | inactive |  |
| N[C@H](Cc1c[nH]c2ccccc12)C(=O)O | inactive |  |
| CCCCCCCCCCCC(=O)OC | inactive |  |
| C=Cc1ccc(C)cc1 | inactive |  |
| CC(=O)OC1CC(C)OC(C)O1 (configuration not stated) | inactive |  |
| CCCCCCCO | inactive |  |

| Structure (SMILES) | Potency | activity change, negative = cytotoxicity |
| --- | --- | --- |
| CCCCC(C=O)CC (configuration not stated) | inactive |  |
| C=CCCCCCCCCC(=O)O | inactive |  |
| CN(C)c1ccc(O)c2c1C[C@H]1C[C@H]3[C@H](N(C)C)C(=O)C(C(N)=O)=C(O)[C@@]3(O)C(=O)C1=C2O |  | -5.96% [at 42.5 µM] (inactive) |
| CC(C)(C#N)c1cc(Cn2cncn2)cc(C(C)(C)C#N)c1 | inactive |  |
| CN1C(=O)CC[C@H]1c1cccnc1 | inactive |  |
| CC1(C)OC[C@@H]2O[C@@]3(C(=O)O)OC(C)(C)O[C@H]3[C@@H]2O1 | inactive |  |
| O=C1c2ccccc2CCc2ccccc21 | inactive |  |
| C=CC[N+](C)(C)CC=C | inactive |  |
| Nc1ccc(Cl)c(N)c1 | inactive |  |
| CCCCCCCCCCCCCCCCO | inactive |  |
| OCc1cccc(Oc2ccccc2)c1 | inactive |  |
| CCCCOC(=O)c1ccc(N)cc1 | inactive |  |
| CC(CCl)OP(=O)(OC(C)CCl)OC(C)CCl (configuration not stated) | inactive |  |
| CCCCCCCCCCO | inactive |  |
| N#Cc1ccccc1 | inactive |  |
| CC(=O)c1ccc(O)cc1 | inactive |  |
| COc1ccc(CCC(C)=O)cc1 | inactive |  |
| NCCNCCN | inactive |  |
